This is an account of results in PubChem BioAssay (NCATS).

The nature of experiment [1]: qHTS to identify inhibitors of the type 1 interferon - major histocompatibility complex class I in skeletal muscle: primary screen against the NCATS LOPAC collection (AID 1347405).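 Further: human myoblasts with HiBiT tag on endogenous HLA-B stimulated by IFN-beta; lytic HiBiT luminescence reporting HLA-B protein level.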 Summed up: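 IFN-beta-stimulated (4 ng/ml) HLA-B HiBiT knock-in myoblasts, compound-treated 24 hrs up to 46 uM final; signal via LgBiT complementation and furimazine luminescence.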
On the technique in general: qHTS replaces the single test concentration by a dilution series.

The nature of experiment [2]: qHTS to identify inhibitors of the type 1 interferon - major histocompatibility complex class I in skeletal muscle: primary screen against the NCATS Pharmaceutical Collection (AID 1347407).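 Further: luminescence of HiBiT knocked into endogenous HLA-B as interferon-induced MHC class I level.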 Further: potency means the concentration at half of the fitted maximal effect. Summed up:
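Cells were seeded with 4 ng/ml IFN-beta, incubated 1 h, then dosed with compounds over eight 1:5 steps up to 46 uM final. After 24 h at 37 C, HiBiT lytic reagent was added and luminescence read after 10 min lysis in the dark.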

A short description of experiment [3]: qHTS for inhibitors of adenylyl cyclases using a fission yeast platform: a pilot screen against the NCATS LOPAC library (AID 1347410). In outline: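 Growth medium went into the plates first, then compounds were pinned (final up to 57 µM), then CHP2027 yeast were added. Plates were incubated overnight (18 h) at 30C in the dark, and GFP was measured by laser scanning cytometry.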

Experiment [4] concerns the target Protein phosphatase 1D (Homo sapiens) (UniProt O15297). In words: RapidFire Mass Spectrometry qHTS Assay for Modulators of WT P53-Induced Phosphatase 1 (WIP1) (AID 1347424).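 Further: amount of dephosphorylated VEPPL-S-QETFS peptide product formed by WIP1; series mostly up to about 63 µM.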 In outline:
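Mass-spectrometric measurement of dephosphorylated peptide after a 5 min room-temperature reaction of 10 nM WIP1 with 2 uM phosphopeptide, following 1 h compound preincubation in 30 mM MgCl2 buffer.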

Experiment [5] has the same target. In words: Rhodamine-PBP qHTS Assay for Modulators of WT P53-Induced Phosphatase 1 (WIP1) (AID 1347425). Summed up:
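Steps: enzyme with Rh-PBP sensor and compounds, room-temperature incubation of 1 hr, baseline read, addition of VEPPL-pS-QETFS (10 uM final), kinetic fluorescence reads at 525/598 nm. Activity equals final minus baseline signal.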

Experiment [6] deals with Single-stranded DNA cytosine deaminase (Homo sapiens) (UniProt Q9GZX7). Put plainly: Validation qHTS assay for inhibitors of Activation Induced Cytidine Deaminase (AID): AID signal (AID 1347429). Summed up: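 Compounds (up to 114 uM final) are tested against AID plus UDG using DJC20/DJC23 FRET substrate. Reactions incubate 4 hr at room temperature, receive NaOH for 30 min, and are read at Ex 540/Em 590 nm.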
Sequence of Single-stranded DNA cytosine deaminase (Homo sapiens) (Q9GZX7 whole entry, looked up): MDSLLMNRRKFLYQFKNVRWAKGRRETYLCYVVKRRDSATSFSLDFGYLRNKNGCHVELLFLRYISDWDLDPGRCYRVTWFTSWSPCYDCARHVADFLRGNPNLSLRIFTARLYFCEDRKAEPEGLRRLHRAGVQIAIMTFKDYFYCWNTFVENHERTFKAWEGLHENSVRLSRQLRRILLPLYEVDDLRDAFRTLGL

Experiment [7] can be described thus: Primary qHTS for inhibitors of La Crosse Virus (LACV) - induced cell death in SH-SY5Y cells (AID 1508616).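 Further: top concentration of the series differs between compounds; higher means more rescue of cells from virus-induced death.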 In outline: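 Screening measures cell viability in LACV-infected SH-SY5Y cultures. Compound was added before virus (0.01 MOI), and ATP was detected by luminescence 6 days later.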
The target in experiment [8] is Calcium and integrin-binding protein 1 (Homo sapiens) (UniProt Q99828). In words: Validation qHTS for Identification of Calcium Integrin Binding protein 1 (CIB1) Competitor (AID 1508618). Summed up: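 In this qHTS validation, the LOPAC set (up to 114 uM) was tested for blocking CIB1 binding to a fluorescein-tagged alphaIIb peptide, with FP detection at 480/540 nm.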
Sequence of Calcium and integrin-binding protein 1 (Homo sapiens) (Q99828 whole entry, looked up): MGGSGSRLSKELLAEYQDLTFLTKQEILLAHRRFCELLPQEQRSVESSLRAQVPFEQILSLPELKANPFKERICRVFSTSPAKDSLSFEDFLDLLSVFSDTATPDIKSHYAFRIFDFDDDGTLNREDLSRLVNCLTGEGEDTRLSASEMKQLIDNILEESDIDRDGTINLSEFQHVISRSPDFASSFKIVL

The target is the same in experiment [9]. In words: Primary qHTS for Identification of Calcium Integrin Binding Protein 1 (CIB1) Competitor (AID 1508620).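 Further: GST tagged CIB1 binding a fluorescein labelled alphaIIb integrin peptide tracer; top concentration of the series differs between compounds.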 Summed up: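 Fluorescence polarization competition: CIB1-GST (1 uM final) preincubated with compound 15 min at room temperature, then FITC-labeled alphaIIb peptide (100 nM final) added for another 15 min. Polarization read at Ex 480/Em 540.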
Experiment [10] can be described thus: qHTS to identify inhibitors of the type 1 interferon - major histocompatibility complex class I in skeletal muscle: primary screen against the NCATS Mechanism Interrogation Plate v5.0 (MIPE) Libary (AID 1347411). Further: nearly all actives have a fitted effect of over 65% in size. Further: potency means the concentration at half of the fitted maximal effect. In outline: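 IFN-beta-driven (4 ng/ml) HLA-B-HiBit expression in CRISPR-tagged C25cl48 myoblasts; compounds 11-pt, 1:3, max 46 uM, 24 hr exposure; lytic NanoLuc complementation luminescence.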

Experiment [11] can be described thus: Counterscreen qHTS for small molecule stabilizers of the endoplasmic reticulum resident proteome: GLuc-NoTag assay (AID 1508627). Further: series mostly up to about 76 µM. Summed up:
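Secreted GLuc lacking the SERCaMP modification is measured in SH-SY5Y cells exposed to compound for 19 h and then to thapsigargin (100 nM, 4 h) to deplete ER calcium; hits retested at 11 concentrations, up to 76.6 uM.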
Background: The purpose of a counterscreen is to sort out artefacts and off-target activity.

Experiment [12] can be described thus: Secretion counterscreen for inhibitors of the SERCaMP assay screened against the NCATS CANVASS Library (AID 1347390).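 Further: light from luciferase secreted into medium read as a measure of general secretion; series mostly up to about 77 µM.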 Summed up:
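Counterscreen identifying compounds that disrupt secretion, using SH-SY5Y cells with a constitutively secreted Gaussia luciferase reporter. A 20 h compound exposure (top 77 uM) precedes luminescent detection with coelenterazine.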

Experiment [13] can be described thus: qHTS for activators of Nrf2/ARE signaling pathway screened against the NCATS CANVASS Library (AID 1347391). Further: nearly all actives have a fitted effect of over 60% in size. Summed up: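 Activation of Nrf2/ARE was scored in ARE-bla HepG2 cells after 16 h compound exposure using CCF4 beta-lactamase fluorescence ratio readings.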
Experiment [14] in a line: qHTS for activators of dead-cell proteases activity screened against the NCATS CANVASS Library (AID 1347392).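 Further: luminescence from protease leaking out of membrane-damaged cells cleaving impermeant substrate; rising signal means more cytotoxicity.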 In outline:
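Cytotoxicity in HepG2 cells was assessed by released protease cleaving AAF-aminoluciferin, with luminescence as signal. Exposure lasted 5 h at 37C across an 11-point series.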

Experiment [15] can be described thus: Vero-766 cells viability qHTS against the NCATS CANVASS Library: Counterscreen for Zika virus inhibition assay (AID 1347394). Further: series mostly up to about 46 µM; nearly all actives have a fitted effect of over 60% in size. In outline:
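This cytotoxicity counterscreen uses African green monkey Vero 766 cells in the absence of Zika virus. Compounds are incubated with cells for 72 h, and ATP-based luminescence reports viability.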

Experiment [16] can be described thus: qHTS for inhibitors of Wild type Zika virus screened against the NCATS CANVASS Library (AID 1347396).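 Further: ATP luminescence of surviving cells so rescue from viral cell killing; series mostly up to about 46 µM.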 In outline:
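Using ATP-based luminescence (CellTiter Glo), this screen scores rescue of Vero 766 cells from wild-type Zika killing at 72 h post-infection. Compounds are tested in a concentration series.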

Experiment [17] in a line: Viability qHTS for inhibitors of the SERCaMP assay screened against the NCATS CANVASS Library (AID 1347400). Further: series mostly up to about 92 µM; nearly all actives have a fitted effect of over 70% in size. In outline:
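Measures loss of viability in SERCaMP reporter SH-SY5Y cells treated for 48 h with compounds; luminescent ATP detection by CellTiter-Glo.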

Experiment [18] in a line: Redox Reaction Profiling qHTS: Assay Interference Panel against the NCATS CANVASS Library (AID 1347401). Further: potency means the concentration at half of the fitted maximal effect. In outline: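 Quantitative HTS over an 11-point series was run in HEPES pH 7.3 with 50 mM NaCl, 200 uM DTT and 5 uM resazurin. Initial and 15-min resorufin fluorescence readings were taken.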

Unmarked numbers belong to inactive results. Results filed as inconclusive are left out. Active and inactive are the calls of the source. The call rests on the fitted dose curve; in most records, active means well fitted curve in the direction sought with a large enough effect; inconclusive means small, poorly fitted or top-dose-only effect, or another doubt; inactive means no such curve, though single readings can be large; an effect the other way counts as inactive or inconclusive.

Sequence of Protein phosphatase 1D (Homo sapiens) (O15297 whole entry, looked up): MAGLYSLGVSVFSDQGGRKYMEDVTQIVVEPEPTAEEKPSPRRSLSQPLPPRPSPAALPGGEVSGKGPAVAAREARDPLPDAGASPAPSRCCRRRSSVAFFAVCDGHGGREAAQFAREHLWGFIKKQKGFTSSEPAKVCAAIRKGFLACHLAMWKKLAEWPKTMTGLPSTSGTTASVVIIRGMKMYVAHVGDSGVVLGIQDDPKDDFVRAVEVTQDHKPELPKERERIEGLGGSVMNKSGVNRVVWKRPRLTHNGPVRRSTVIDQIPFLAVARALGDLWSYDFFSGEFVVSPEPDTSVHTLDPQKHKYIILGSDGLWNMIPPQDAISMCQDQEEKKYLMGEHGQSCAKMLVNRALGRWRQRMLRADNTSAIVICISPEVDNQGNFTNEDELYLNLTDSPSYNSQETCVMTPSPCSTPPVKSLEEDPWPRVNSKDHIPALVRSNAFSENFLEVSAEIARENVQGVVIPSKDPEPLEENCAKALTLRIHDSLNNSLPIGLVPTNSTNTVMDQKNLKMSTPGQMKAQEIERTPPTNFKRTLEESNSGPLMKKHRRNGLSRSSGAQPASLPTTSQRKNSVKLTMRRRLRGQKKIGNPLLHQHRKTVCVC

Turning to `CCN1CCC[C@H]1CNC(=O)c1cc(S(N)(=O)=O)ccc1OC`, the Potency entry in [1], in experiment [2], in experiment [6] and in experiment [9] was “inactive” each time. The call in experiment [3], in experiment [4], in [5], in experiment [7] and in experiment [8] was inactive.
As for `COc1ccc2cccc(CCNC(C)=O)c2c1`, the Potency result in experiment [2], in [10] and in [9] was “inactive” each time. Also, the result in [4], in [5] and in [7] was inactive.
As for `OC[C@@H](O)[C@H](O)[C@H](O)[C@@H](O)CO`, the Potency result in experiment [2] was “inactive”. In addition, the outcome in experiment [4], in experiment [5] and in experiment [7] was inactive.
Take `C[N+](C)(C)CC(=O)O`: the Potency result in [2] and in experiment [10] was “inactive” in each case. Further, the compound was classed as inactive in experiment [4], in [5] and in experiment [7].
As to `O=C(CCCCCCC(=O)Nc1ccccc1)NO`, the Potency in experiment [2] was 4.19 µM (active); in experiment [10] it was 1.47 µM (active). Also, the compound was classed as inactive in [4] and in experiment [5]. For the same compound, in [9], the Potency entry is “inactive”.
Turning to `CC(=O)c1ccc(S(=O)(=O)NC(=O)NC2CCCCC2)cc1`, the Potency entry in experiment [1], in [2], in experiment [6] and in experiment [9] was “inactive” in each case. Further, the compound was called inactive in [3], in experiment [4], in experiment [5], in [7] and in experiment [8].
Turning to `CC(=O)O[C@]1(C(C)=O)CC[C@H]2[C@@H]3C=C(Cl)C4=CC(=O)[C@@H]5C[C@@H]5[C@]4(C)[C@H]3CC[C@@]21C`, the Potency entry in experiment [1], in experiment [2], in experiment [10] and in experiment [6] was “inactive” throughout. In addition, the outcome in experiment [3], in experiment [5], in experiment [7] and in [8] was inactive.
`CC[C@]1(O)C[C@@H]2CN(CCc3c([nH]c4ccccc34)[C@@](C(=O)OC)(c3cc4c(cc3OC)N(C)[C@H]3[C@@](O)(C(=O)OC)[C@H](OC(C)=O)[C@]5(CC)C=CCN6CC[C@]43[C@@H]65)C2)C1`: the Potency entry in [2] and in experiment [9] was “inactive” in each case. The result in [4], in experiment [5] and in [7] was inactive.
Consider `CC(=O)CCCCn1c(=O)c2c(ncn2C)n(C)c1=O`, for which the Potency entry in experiment [1], in experiment [2] and in [6] was “inactive” each time. The call in experiment [3], in [4], in experiment [5] and in [7] was inactive.
Take `N#C[C@H]1C[C@H]2C[C@@H]2N1C(=O)[C@@H](N)C12CC3CC(CC(O)(C3)C1)C2`: in experiment [2], the Potency result is “inactive”. The compound was classed as inactive in [4], in experiment [5] and in experiment [7].
As for `CN(C)c1cc(NC(=O)CNC(C)(C)C)c(O)c2c1C[C@@H]1C[C@H]3[C@H](N(C)C)C(=O)C(C(N)=O)=C(O)[C@@]3(O)C(=O)C1=C2O`, the Potency result in experiment [2] and in [9] was “inactive” each time. Besides, the outcome in experiment [7] was inactive.
Consider `COc1cc2ncnc(Nc3ccc(F)c(Cl)c3)c2cc1OCCCN1CCOCC1`, for which the Potency entry in experiment [2], in experiment [10] and in experiment [11] was “inactive” in each case. Further, the result in experiment [4] and in experiment [5] was inactive.
Regarding `O=C(O)Cc1cccc2ccccc12`, the Potency entry in experiment [2] and in experiment [9] was “inactive” each time. Moreover, the compound was classed as inactive in experiment [4], in [5] and in experiment [7].
With `Cc1cccc(C)c1OCC(C)N` (stereo unspecified), the Potency entry in experiment [1], in experiment [2] and in [6] was “inactive” each time. Besides, the compound was called inactive in [3], in [4], in [5] and in experiment [7].
On to `O=C(O)C(O)Cc1ccc(O)c(O)c1` (stereo unspecified), for which the result in [12], in [13], in [14], in [15], in experiment [16] and in experiment [17] was inactive. Also, in experiment [18], the Potency is 15.2 µM (active). Also, the Potency result in experiment [10] and in [9] was “inactive” in each case.
Turning to `N#CC1(c2ccc(NC(=O)c3cccnc3NCc3ccncc3)cc2)CCCC1`, in experiment [10], the Potency result was “inactive”.
On to `O=C(Nc1ccccc1-c1cn2c(CN3CCNCC3)csc2n1)c1cnc2ccccc2n1`, for which the Potency in [10] is 14.7 µM (active).
Turning to `CC(=O)Oc1cc2c(s1)CCN(C(C(=O)C1CC1)c1ccccc1F)C2` (stereo unspecified), the Potency result in experiment [10] was “inactive”. Moreover, the compound was called inactive in experiment [4], in [5] and in [7].
For `CN[C@@H](C)C(=O)N[C@H]1CN(C(=O)CC(C)C)CC[C@H]2CC[C@@H](C(=O)NC(c3ccccc3)c3ccccc3)N2C1=O`, the Potency result in experiment [10] and in experiment [9] was “inactive” each time.
With `N[C@@]1(C(=O)O)CS(=O)(=O)[C@H]2[C@H](C(=O)O)[C@H]21`, the Potency result in experiment [10] was “inactive”.
Take `CC(C)C[C@H](CC(=O)O)C(=O)N[C@@H](Cc1c[nH]c2ccccc12)C(=O)N[C@@H](C)c1ccccc1`: the Potency result in experiment [10] and in [9] was “inactive” each time.
For `NC(N)=Nc1nc(CSCC/C(N)=N/S(N)(=O)=O)cs1`, the outcome in experiment [3], in experiment [4], in experiment [5], in experiment [7] and in experiment [8] was inactive. Also, the Potency entry in [6] and in experiment [9] was “inactive” each time.
Consider `O=C(Nc1ccccc1Br)N[C@@H]1CCN(c2ccc(C(F)(F)F)cn2)C1`, for which the Potency entry in [10] and in experiment [9] was “inactive” throughout.
